Bioassay records from PubChem.
The list is not random: actives were taken first. Their share in the collection is about 13%.
WT yeast gro inh: growth inhibition of WT yeast, mitochondrial fusion screen. AID 1362. actives 2.1% (n = 190,000). inhibition, % at 10 µM. mitochondrial fusion phenotypic screen, WT strain; in the data active = inhibition above about 58%; tested in S. cerevisiae
RAM network inh: blocks the yeast RAM network; AID 868; S. cerevisiae dse1pr::URA3 reporter, 5-FOA growth OD615, 2 d; analog-sensitive cbk1-as2 kinase mutant strain; actives 1.8% (n = 190,000); inhibition, % at 50 µM;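 active = inhibition above a set limit, 3 SD over mean compound inhibition, cut at about 8.4% in these data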;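 note: 0% = DMSO-only wells with no growth and 100% = 10 µM 1-NA-PP1 full growth; inhibition rescues growth on 5-FOA so higher OD means more RAM inhibition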
Lmaj promast: reduces viability of Leishmania major promastigotes; resazurin fluorescence viability; inhibition, % at 10 µM; actives 9% (n = 200,000); AID 1063; in the data active = inhibition above about 50%;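 note: promastigotes grown with compound for 44 hours at 28 °C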
CHOP inhibitor: blocks CHOP induction under ER stress; inhibition, % at 10 µM; actives 3.8% (n = 220,000); CHO-K1 CHOP-promoter luciferase, tunicamycin-induced, 15-18 h;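 active = compounds that reduced the stress-induced luciferase reporter signal by more than about 70% of percent inhibition, limit read from the data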;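 note: 0% = tunicamycin plus vehicle and 100% = wells without tunicamycin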
* marks the source's active call; other numbers are inactive results; / = no result shown.

SMILES	WT yeast gro inh	RAM network inh	Lmaj promast	CHOP inhibitor
CCOC(=O)c1c(C)n(C)c2ccc(OCC(O)CN3CCC(C)CC3)cc12 (centres undefined)	21	1	44	46
CCCCC(=O)N(c1ccc(C(=O)O)cc1)c1nc(-c2ccc(Cl)cc2)c(CC)s1	19	4	10	17
O=c1cc(CNc2ccc(Br)cc2)nc2sccn12	-16	1	71*	-22
COc1cc(NC(=S)N2CCCCC2C)cc(OC)c1OC (centres undefined)	24	2	-6	-6
CCn1cc(C(=O)N2CCc3ccccc32)c(=O)c2cc(S(=O)(=O)N(C)C3CCCCC3)ccc21	83*	4	5	-1
Cc1[nH]c2ccc(-c3n[nH]c(=S)n3-c3ccc(Br)cc3)cc2c1C	-4	10*	11	52
CCOC(=O)NC1=NCC(C)S1 (centres undefined)	/	/	/	4
CC1/C(=N/O)CC(c2ccccc2)N(C)C1c1ccccc1 (centres undefined)	98*	0	7	93*
CC(=O)N1N=C(c2ccc(C)cc2)OC1c1ccc(C(C)C)cc1 (centres undefined)	69*	7	-9	61
CCS(=O)(=O)N1CCC(C(=O)NCc2ccc3c(c2)OCO3)CC1	-10	1	-4	20
O=C(C1CCCN1S(=O)(=O)c1ccc(Cl)cc1)N1CCOCC1 (centres undefined)	-9	2	-4	74*
COc1ccc(NC(=O)COC(=O)c2ccc(S(=O)(=O)N(C)c3ccccc3OC)cc2)cc1OC	-3	4	27	6
O=c1[nH]ncc(N/N=C\c2cccnc2)c1Cl	/	/	/	-20
Cc1cccc(CN2C[C@]34CC[C@@H](C[C@@H]3S2(=O)=O)O4)c1	/	/	/	-1
Cc1ccc(C(=O)c2cc3c(cc2[N+](=O)[O-])OCCO3)cc1	24	2	6	0
CCN(CC)S(=O)(=O)c1ccc(-c2nnc(SCC(=O)c3ccc(OC)cc3)o2)cc1	3	6	1	1
Cn1ncc([N+](=O)[O-])c1C(=O)Nc1ccc(C2CCCCC2)cc1	13	1	-11	45
Cc1ccc(/C=N/NC(=O)C(=O)N/N=C/c2ccc(C)o2)o1	-1	2	16	0
COc1cccc(CN(Cc2cccnc2)S(=O)(=O)c2ccc(-n3cnnn3)c(C)c2)c1OC	-7	0	98*	29
CCOC(=O)c1ccc(NC(=O)c2nc[nH]c2C(=O)N2CCc3ccccc3C2)cc1	/	/	/	72*
CCOC(=O)C1=C(C)N=C2c3ccccc3C(=O)C2C1c1ccc(C)cc1 (centres undefined)	4	5	5	74*
O=C(N/N=C/c1ccc([N+](=O)[O-])s1)c1ccncc1	-12	-1	100*	-28
Cc1ccc2cc(CN(CCN3CCCC3)C(=O)Nc3ccc(F)cc3)c(=O)[nH]c2c1C	-10	0	73*	31
CC(c1cccs1)N(Cc1ccco1)C(=O)Nc1ccc(Cl)c(Cl)c1 (centres undefined)	64*	11*	24	49
C/C(=N\N=C(N)N)c1ccc(Cl)c(Cl)c1	22	2	101*	-5
SMILES	WT yeast gro inh	RAM network inh	Lmaj promast	CHOP inhibitor
NC(=O)C1=C[C@@H](c2ccc(Br)cc2)C[C@@H](OCCCCO)O1	8	0	2	38
O=C(/C=C/c1ccccc1)/C=C/c1ccccc1	57	-2	100*	98*
COc1ccc(/C=N/NC(=O)Cc2csc(Nc3cccc(C(F)(F)F)c3)n2)c(OC)c1	-13	1	8	95*
Cc1onc(-c2c(F)cccc2Cl)c1C(=O)N1CCc2ccccc2C1	14	0	100*	0
O=C(NNC(=O)c1cccs1)c1ccc(Br)o1	-13	1	-7	43
c1ccc2c(N3CCCCC3)nc(N3CCOCC3)nc2c1	3	1	17	-15
OC(COc1ccc(Br)cc1)CN1CCOCC1 (centres undefined)	-8	1	-2	13
N#CCSc1nnc(COc2cccc3ccccc23)n1-c1ccccc1	16	3	31	41
Clc1ccc(-c2c[n+](Cc3ccc(Cl)cc3Cl)c3n2CCCCC3)cc1	/	/	/	11
CCN(Cc1ccccc1)C(c1cccs1)c1nnnn1C1CCCCC1 (centres undefined)	75*	9.3*	31	31
O=S(=O)(Nc1ncccn1)c1ccc(NC(=S)NCCc2ccccc2)cc1	5	0	-10	4
CC(NC(=O)Cn1c(=O)oc2cc(S(=O)(=O)N3CCCC3)ccc21)c1ccccc1 (centres undefined)	-18	1	100*	2
Cc1cc(C)nc(NC(=O)C2c3ccccc3Oc3ccccc32)n1	4	4	-3	3
O=C(Sc1cccc2cccnc12)c1ccc(F)cc1	51	-1	100*	91*
O=C(NCCN1CCN(c2ccccc2)CC1)c1cccn2c(=O)c3ccccc3nc12	5	0	3	30
Fc1ccc(Cn2nnnc2C(c2ccc(Cl)cc2)N2CCSCC2)cc1 (centres undefined)	44	2	99*	20
C=CCn1nc([N+](=O)[O-])nc1Sc1cccc2cccnc12	-24	-1	58*	88*
Cc1cc(N2CCCCC2)nc(N)n1	15	0	52*	5
CCOc1ccc(Br)cc1S(=O)(=O)Nc1cccc(S(=O)(=O)N(C)c2ccccc2)c1	38	4	32	29
NC(=O)c1ccc(C(F)(F)F)n(Cc2ccccc2Cl)c1=O	4	6	3	92*
Cn1cnnc1-c1cccc(NC(=O)c2cc(F)c(F)cc2Cl)c1	-50	4	6	12
O=C(O)c1ccccc1NC(=O)N1CCOCC1	3	2	0	-4
COc1ccc(S(=O)(=O)N2CCC(C(=O)NCc3cccs3)CC2)cc1	-3	4	-2	15
Nc1nc(N)c(Cc2ccc(Cl)cc2Cl)c(N)n1	-6	2	64*	7
O=C(CSc1nc(C2CCCCC2)nc2ccccc12)N1CCCC1	-4	0	18	-30
SMILES	WT yeast gro inh	RAM network inh	Lmaj promast	CHOP inhibitor
Cc1ccc2cc(C(c3nnnn3Cc3ccccc3)N3CCN(c4ccccc4)CC3)c(=O)[nH]c2c1 (centres undefined)	-9	3	93*	58
CCOC(=O)CNCCC(=O)c1ccc(Br)cc1	-7	-1	63*	12
COc1ccc(-c2cc(C(F)(F)F)n3nc(C(=O)N4CCCCC4)cc3n2)cc1OC	10	0	0	43
CCc1ccc(NC(=O)CSc2nc3ccccc3c(=O)n2CCCC(=O)NCCCN2CCOCC2)cc1	-4	-1	2	-20
Cc1ccccc1NC(=S)N(Cc1cccs1)C1CCCCC1	67*	2	38	33
Cc1ccc(/C=C/C(=O)OCC(=O)Nc2cccc(S(=O)(=O)N(C)C)c2)o1	6	3	-5	7
